Sm TGR inh: S. mansoni TGR enzyme inhibition; Q962Y6; purified TGR, DTNB reduction, TNB absorbance 405 nm; Potency, µM (doses to about 114 µM), for inactives: at the highest dose activity change, negative = inhibition, actives largely listed as inhibitors; 360,000 tested, 3% active; AID 485364; also: potency is read from the fitted curve at half-maximal effect; % is scaled to controls: 0 for no effect and ±100 for the full control effect; nearly all actives have a fitted effect of over 60% in size
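Kinetic colorimetric format: TGR-catalysed, NADPH-driven DTNB reduction monitored via TNB absorbance. Enzyme dispensed at 20 nM; compound exposure 15 min at room temperature before reaction start.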
Shiga inhibitor: inhibitors of Shiga toxin in Vero cells | inhibition, % at 38.7 µM | 290,000 tested, 9.2% active | Vero cells, Shiga toxin protein synthesis inhibition reporter; in the data active = inhibition mostly above about 28%, no sharp cut-off; inactive = mostly below about 43%; also: 0% is about no effect
LmPK inhibitor: blocks Leishmania mexicana pyruvate kinase activity; Potency, µM (top dose mostly 57.5 µM), inactives show top-dose activity change, negative = inhibition, hits mostly inhibitors; Q27686; AID 1721; purified LmPK, Kinase-Glo ATP luminescence, 1 h; 290,000 tested, 0.37% active; also: potency is read from the fitted curve at half-maximal effect; % is scaled to controls: 0 for no effect and ±100 for the full control effect
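Screened at intermediate enzyme activity to detect both inhibitors and activators: LmPK at 0.1 nM, with a 0.5 nM enzyme column as activation reference. PEP 0.5 mM, ADP 0.1 mM; ATP detected by luminescence after 1 h.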
FBPA Giardia inh: inhibitors of Giardia lamblia fructose-1,6-bisphosphate aldolase. A8B2U2. purified Giardia FBPA. Potency, µM (doses to about 59.6 µM), for inactives: at the top dose activity, negative = inhibition, hits mostly inhibitors. 290,000 tested, 0.71% active; also: potency is read from the fitted curve at half-maximal effect; % is scaled to controls: 0 for no effect and ±100 for the full control effect; nearly all actives have a fitted effect of over 55% in size
Target sequence (A8B2U2 whole entry, looked up): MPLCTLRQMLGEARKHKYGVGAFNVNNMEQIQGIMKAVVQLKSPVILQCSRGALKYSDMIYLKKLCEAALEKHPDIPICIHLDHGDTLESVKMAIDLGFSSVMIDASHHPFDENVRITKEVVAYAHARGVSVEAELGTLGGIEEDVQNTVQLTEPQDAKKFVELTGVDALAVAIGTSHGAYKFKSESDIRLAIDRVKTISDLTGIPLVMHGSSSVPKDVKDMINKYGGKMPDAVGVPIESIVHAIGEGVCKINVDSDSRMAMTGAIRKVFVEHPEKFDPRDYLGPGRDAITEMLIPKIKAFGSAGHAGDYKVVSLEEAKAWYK
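Giardia FBPA (40 nM reagent) was preincubated 10 min at RT with compound (up to 57.5 uM final), then substrate plus GAPDH/TPI/NAD/arsenate coupling system with diaphorase/resazurin was added; resorufin fluorescence (525/598 nm) was read after 20 min.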
Cycloheximide cs: counter-screen for Shiga toxin inhibitors: cycloheximide protein synthesis inhibition; cell reporter, cycloheximide protein synthesis inhibition counterscreen; max response, %; 300,000 tested, 12% active; in the data active = max response mostly above about 13%, no sharp cut-off; inactive = mostly below about 14%; also: read at 38.3 µM for the half of the compounds with a filed dose; 0% is about no effect
Tb PYK inh: T. brucei pyruvate kinase inhibition; TbPYK enzyme, Kinase-Glo Plus ATP luminescence, 45 min; Potency, µM (highest dose often 76.8 µM), inactives show at the top dose activity, negative = inhibition, most hits filed as inhibitors; 410,000 tested, 0.12% active; AID 624173; also: potency is read from the fitted curve at half-maximal effect; % is scaled to controls: 0 for no effect and ±100 for the full control effect; nearly all actives have a fitted effect of over 50% in size
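Readout: single end-point luminescence (Kinase-Glo Plus, 10 min). Reaction conditions were TbPYK/substrate plus 130 uM ADP, 45 min at RT, pH 7.2 TEA buffer. No-enzyme wells served as controls, and data were normalized before concentration-response fitting.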
* hit, by the source's call; ? = inconclusive; . = no result given; [ ] = dose if it differs, or a comment. The entries come from a sample that favours hits as a whole. Unless noted, calls follow the shape of the dose curve; as a rule, active = well fitted curve in the direction sought with a large enough effect; inconclusive = small, poorly fitted or top-dose-only effect, or another doubt; inactive = no such curve, though single readings can be large; an effect the other way counts as inactive or inconclusive.

SMILES | Sm TGR inh | Shiga inhibitor | LmPK inhibitor | FBPA Giardia inh | Cycloheximide cs | Tb PYK inh
Cc1nc2ccccc2nc(C)c1=NOCc1ccccc1Cl | -3% | 86* | 2% | -6% | 39* | 0%
COC(=O)Cn1ncc2c3ccccc3n(C)c2c1=O | 21% | 43* | -3% | -4% | 25* | -6%
O=C(OCc1cc(Cl)ccc1OC(F)F)c1cncc(Br)c1 | 7% | -3 | 0% | 4% | -3 | 2%
CCS(=O)(=O)Nc1cccc(C2=NN(S(C)(=O)=O)C(c3ccccc3)C2)c1 (stereo not drawn) | -12% | 3 | -5% | 4% | 17 | -4%
COc1cc(OC)cc(-c2nnc3n2N=C(c2ccc(OC)c(OC)c2)CS3)c1 | . | -6 | . | 3% | -12 | .
COCCn1nnnc1C(c1cc2cc(C)ccc2[nH]c1=O)N1CCCCCC1 (stereo not drawn) | ? | -3 | 0% | -28% | -3 | -14%
COc1cccc(C(=O)NC(=S)Nc2cccnc2)c1 | 56µM* | 43* | -12% | ? | 26* | -10%
Cc1ccc(F)cc1NC(=O)CCOc1ccccc1 | 5% | 4 | 1% | 0% | 2 | -1%
O=C(N/N=C/c1ccc(O)cc1O)/C(=C/c1ccccc1)CCO | -6% | -2 | 0% | -22% | 19* | -7%
CCOc1ncccc1C(=O)OCC(=O)Nc1ccc2c(c1)OCCO2 | 1% | . | . | . | . | -3%
CC(=O)Nc1cccc(NC(=O)CSc2nccn2C2CCCC2)c1 | -17% | . | . | . | . | -3%
Cc1cc(C)c2oc(C(=O)Nc3nnc(C(C)C)s3)cc(=O)c2c1 | -13% | -12 | -14% | 1% | -6 | -19%
COc1cc2nc(Nc3ccc(F)cc3)nc(N)c2cc1OC | 0% | 9 | -2% | -6% | 17* | -1%
Cc1c(N=Nc2ccc(O)cc2)c(=O)n(-c2ccccc2)n1C | -1% | -8 | 1% | 0% | -1 | 2%
O=[N+]([O-])c1cccc(/C=C/c2ccc3cccc(O)c3n2)c1 | 3% | 107* | 4% | 13% | 35* | 6%
O=C(NCc1cc(C(F)(F)F)ccc1F)C1CCC(=O)N(C2CCCCCC2)C1 (stereo not drawn) | -23% | -8 | 2% | 16% | 2 | 0%
COC(=O)c1c(-c2ccc(OC)cc2)sc2ccc(N3CCOCC3)cc12 | . | . | . | . | . | 3%
C/C(=N\NC(=O)c1ccc(O)cc1)c1ccc(NC(=O)Cc2ccccc2)cc1 | -4% | 170* | -4% | . | 36* | 8%
c1ccc(-n2ncc3c(NCc4cccnc4)ncnc32)cc1 | 11% | 67 | 6% | -3% | 20* | -5%
Cc1ccc(NC(=O)Cn2cc(S(=O)(=O)N3CCCC3)c(S(=O)(=O)N3CCCC3)c2)cc1C | 8% | . | . | . | . | -12%
CCCCOc1ccc(C2CCC(C(C)=O)C(C)C2)cc1 (stereo not drawn) | 2% | 62* | -1% | 1% | 51* | 1%
COc1cc(C(=O)ON=C2C(C)=CC(=O)C=C2C)cc(OC)c1OC | ? | -9 | 2% | ? | -1 | -6%
COc1ccc2[nH]c(C(=O)Nc3cccc(C)n3)cc2c1 | 17% | 47* | 28µM* | 0% | 29* | -25%
CCCc1nn2c(=O)cc(COC(=O)c3cccs3)nc2s1 | -8% | . | . | . | . | -3%
COc1cc(/C=C2\N=C(c3ccccc3)OC2=O)ccc1OC(C)=O | -33% | -14 | 3% | 5% | 7.5* | -6%
SMILES | Sm TGR inh | Shiga inhibitor | LmPK inhibitor | FBPA Giardia inh | Cycloheximide cs | Tb PYK inh
COc1cc(NC(=O)c2noc3c2CCC3)c(OC)cc1Cl | ? | 1 | -5% | -19% | 3 | -14%
O=C(COC(=O)c1cc(=O)c2ccccc2o1)Nc1ccc2ccccc2c1 | -24% | -22 | -2% | 2% | 11* | 1%
Cc1ccc(SCC(=O)O/N=C(\N)c2ccncc2)cc1 | -7% | 41 | 0% | -1% | 37* | 4%
Cc1cn([C@H]2C[C@H](O)[C@@H](CNCC3=Cc4cc(O)ccc4OC3)O2)c(=O)[nH]c1=O | . | . | . | . | . | -2%
C/C(=N\NC(=O)c1ccco1)c1cccc2ccccc12 | 2% | 16 | 0% | 0% | 8 | 2%
Cc1ccc(C(=O)NC(=S)NCC2CCCO2)cc1Br (stereo not drawn) | 56µM* | 78* | -4% | -1% | 52* | -17%
CC(C)(C)C(=O)/C=c1\[nH]c(=O)/c(=C\c2ccc(C#N)cc2)s1 | 14%[11.4 µM] | -3 | 8% | -5% | -3 | -4%
Cc1nc2ccccc2c(=O)n1/N=C/c1ccc(N(C)C)cc1 | 2% | 27 | -1% | 1% | 26* | -7%
CCOC(=O)C1CCN(C(=O)CN2C(=O)COc3ccc(C(C)(C)C)cc32)CC1 | -1% | 16 | 7% | . | -4 | 4%
COc1ccc(C(=O)CNc2ccc3ccccc3c2)cc1 | 4% | 79* | 3% | -21% | 31* | -4%
O=C1c2cccnc2C(Nc2ccccc2)N1Cc1ccco1 (stereo not drawn) | 25µM* | 29 | -8% | 0% | 10 | -12%
CC[N+]1(C)CCC(O)(/C=C/c2ccccc2)C(C(=O)/C=C/c2ccccc2)C1 (stereo not drawn) | . | . | . | . | . | -11%
O=C(NCc1ccc(Cl)cc1)c1cc(-c2cccs2)on1 | 2% | 13 | 2% | 1% | 2 | 1%
Cn1cc(-c2nc3ccccc3[nH]2)c2ccccc21 | -3% | 87* | -11% | -11% | 36* | 4%
CCOC(=O)C1CCCN(c2c(N3CCC(N4CCCCC4)CC3)c(=O)c2=O)C1 (stereo not drawn) | 89µM* | -12 | 9% | 4% | -4 | -2%
O=C(Cn1c(=O)nc(-c2ccccc2F)c2cc(Cl)ccc21)NCCCc1ccccc1 | 8% | . | . | . | . | -9%
CC(C)C[C@@H](NC(=O)[C@@H](Cc1ccccc1)NC(=O)c1cnccn1)B(O)O | . | . | . | . | . | -3%

Screening results as filed in PubChem BioAssay.
